# Data taken from PubChem BioAssay AID1159506 (National Center for Advancing Translational Sciences (NCATS), 2015).
# Whole data set: some 59,000 sequences, median the read-out near -0.00055, cut for the lowest 2% near -2. The full list was thinned out, with the lowest values kept by preference.
# Assay: Identification of proteins required for the processing of the EWS-FLI1 nascent transcript;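 further: robust z of luciferase light less the median z of siRNAs with the same seed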
# Settings: TC32 Ewing sarcoma NR0B1-luc vs CMV-luc (EWS-FLI1 target promoter against control promoter), 48 h; screened at 20 nM (by protocol)
# Method in brief: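 TC32 Ewing sarcoma cells carrying NR0B1-promoter or CMV-promoter luciferase reporters were reverse-transfected with single siRNAs at 20 nM, three per gene genome-wide. Luminescence was read after 48 h and normalized to non-targeting controls.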
row,Sequence,seed-corrected z-score
1,UAUAAGUUUCCUCCCAUGC against TM6SF1,0.269
2,UAUGUGCACACGGUCUUGA against NRN1,-1.7
3,AAACUGAGAAACAUCAAGG against ZNF433,-1.01
4,AGACUUGCGAACAUGAUUC against CGGBP1,0.518
5,AAUGAGUAAAAAGUGAAUU against HTN1,-0.556
6,UUAGCUGCUCGGUAACUGG against EPB41,-2.39
7,ACCGUUAAAACAAGCUUCG against NBAS,0.0519
8,AUUGGAUCAGUGGAGCUCU against SPANXN4,0.397
9,AAACGAUCCAUAUAGUCCG against MIER3,0.02
10,UGUCUUCUAAAGUAAGUGG against ZNF77,-2.26
11,AGUGAUGACAUUGAUAUCG against SYDE1,1.21
12,UUAGCUGCUGGGAACACUG against IL18BP,-2.28
13,UCAGUAAUCAGCUUGAAUU against RPS3A,2.45
14,UUGAUCAACAUAAUCAAGC against ASB14,-0.125
15,UCGCUGAUCAGCAUGACCU against ITFG2,-0.4
16,UAUAUCUGCAACACGGUGG against SND1,0.153
17,UGAGCACAGAAAGUGGACC against SNRPD2P1,-0.553
18,UGUUGUAGUAGUAACGCAG against LOC390937,-3.19
19,UUCAUUAUGUGGAACAUAC against CYP19A1,-1.02

row,Sequence,seed-corrected z-score
1,UUGCGUUCAGGAAUAUCCG against MARK3,0.476
2,UUGUGAACAGUUGAGGUGC against OSBP2,-0.0205
3,UUUCUAACAUAGGAUGCCG against PRKAR1A,-0.515
4,UGAAGAGUAAGCUCAAACC against ASIC5,-3.53
5,UGAAACACCAUUAAAACGG against TDG,0.355
6,UUUCGAAUACCAGCUAUCC against KLHL7,0.0747
7,UUUGAGUCUAGUGGGAUAG against SLC22A10,0.479
8,UAACUUGUUUGUUUACAAC against RPL21P62,-3.04
9,UUGGGAGCGAUAACACGAC against C19orf53,-0.418
10,AAAUUCGUAAGCUCUGUGG against C2orf70,1.37
11,UUCUCGUUCUGUUAAGUUC against CCDC144B,0.479
12,UUGAGUUUGAUGCCGCUGC against MKNK2,-0.331
13,ACAGUGGUGAACGUGAUGC against JPX,-2.26
14,UCGAUAGUCAUCAAAGAUC against VWC2L,-2.99
15,UGCUUGAACGUGUCCGUCC against LRRC4B,-0.284
16,UAUCUCCUCAGCUAAUUCG against SLC17A8,0.0229
17,UUAAUGGUCCUGUAGUAAC against MTMR1,0.139
18,AAAGCUGCAACUGCCUCCC against C2orf48,-2.61
